# High-throughput results: PubChem, Broad Institute
# Compounds with a hit are over-represented: about 3% of the library has one in this group of screens.
# esBAF inh: blocks esBAF chromatin remodeling in mouse ES cells | Bmi1-luciferase knock-in reporter, 24 h; 100% = twice the neutral-well signal | 2% of 350,000 active | reporter increase, % at 12.5 µM; in the data active = activation above about 40%; inconclusive = no clear call, values can overlap the other calls;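 also: a rise in the Bmi1 reporter signal indicates esBAF inhibition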
# Wnt act: activates Wnt/beta-catenin signaling in a reporter cell assay; AID 743398; activation, % at 9.35 µM; activator, plate reader; 1.2% of 300,000 active; in the data active = activation above about 30%, passing the limit was not always enough; inconclusive = no clear call, values can overlap the other calls
# Vif imaging: HIV Vif inhibition; HEK293T cells, Vif self-association by quenched fluorescence, imaging, 24 h; inhibition, % at 7.49 µM; 0.35% of 340,000 active; in the data active = inhibition above about 50%, passing the limit was not always enough; inconclusive = no clear call, values can overlap the other calls; inactive = below about 31%
# PfHsp90 set2: growth inhibition of yeast expressing Plasmodium Hsp90 | S. cerevisiae expressing PfHsp90, BacTiter-Glo ATP, 48 h; yeast lacking PDR1 and PDR3 efflux regulators | inhibition, % at 9.4 µM | 0.32% of 310,000 active;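 active = every replicate shows inhibition above about 80%, whatever the replicate mean, limit read from the data; inconclusive = mean inhibition reaches the set limit but some replicate falls short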
# MITF act: activators of MITF-driven TRPM1 promoter activity in SK-MEL-5 cells; SK-MEL-5 TRPM1-promoter luciferase, 24 h; % of positive control, neutral wells = 0; activation, % at 12.5 µM; 0.75% of 300,000 active; AID 588334;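 active = mean activation of at least 80% with every replicate also reaching 80%; inconclusive = mean reaches 80% but some replicate falls short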
# N-glyco inh: N-linked glycosylation inhibition; D54 ERlucT glycosylation luciferase reporter, 24 h; percent of 100 nM tunicamycin response; reporter increase, % at 12.5 µM; 0.23% of 360,000 active;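 active = mean luciferase reporter signal, scaled so untreated is 0 and the glycosylation-blocking control 100, at or above a set limit in every replicate; inconclusive = mean reaches the limit but not every replicate does; inactive = mean below the limit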;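 also: luciferase carries N-glycosylation sites so blocking glycosylation raises the light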
# A number is an active result; 0 = inactive; ? = inconclusive; - = no result shown.
SMILES,esBAF inh,Wnt act,Vif imaging,PfHsp90 set2,MITF act,N-glyco inh
COc1cccc(NC(=O)c2ccnc(N3CCC(C(=O)NCc4ccccc4OC)CC3)c2)c1,72.8,0,0,0,0,0
O=C(Nc1cnn(Cc2ccc(F)cc2)c1)c1cc(-c2cccs2)on1,-,0,57,0,0,0
O=C(Nc1ccc(F)cc1)c1nsc(Cl)c1Cl,0,-,0,0,0,0
Nc1c(C(=O)Nc2ccccc2)nnn1-c1ccc2c(c1)OCCO2,0,0,0,0,0,0
COc1cccc(NC(=O)N(C)C[C@H]2Oc3cc(C#Cc4ccccc4)ccc3S(=O)(=O)N([C@@H](C)CO)C[C@@H]2C)c1,0,-,-,-,-,-
C=CCN1[C@@H](C)[C@H](c2ccccc2)Oc2cccc(N3CCCC(C)C3)c2S1(=O)=O (stereo not given in full),-,0,-,-,-,-
Cc1ccc2c(CN(C)Cc3ccccc3)cc(=O)oc2c1C,59,0,0,0,0,0
COc1ccccc1CCNCc1ccc(OC)c(OCc2ccccc2)c1,0,-,0,0,0,34
O=C(NC(=S)Nc1cnc2ccccc2c1)c1ccccc1,-,53,0,0,0,0
O=C(NC1CCCC1)C(c1ccncc1)N(C(=O)c1ccco1)c1ccc(Cl)cc1 (stereo not given),0,0,0,0,0,0
C[C@@H](NS(=O)(=O)c1ccc(Br)cc1F)[C@@H](O)c1ccccc1,0,0,0,0,0,0
COc1cc(C2NCC(c3ccc(Cl)cc3Cl)c3c2[nH]c2ccccc32)cc(OC)c1OC (stereo not given),0,0,0,0,0,0
Cc1cccc(NS(=O)(=O)c2cccc3cccnc23)n1,0,0,0,0,0,0
CCOC(=O)C(C)Sc1nnc(Cc2cc(=O)[nH]c(=O)[nH]2)n1-c1cccc(OC)c1 (stereo not given),0,0,0,0,0,0
N/C(=N\OC(=O)/C=C/c1ccccc1)c1ccncc1,45,0,0,0,0,0
Cc1ccc(-c2csc(NC(=O)COC(=O)c3cccc(S(=O)(=O)N4CCOCC4)c3)n2)cc1,-,45,-,-,-,-
O=C(CN1C(=O)S/C(=C\C=C\c2ccccc2)C1=O)Nc1ccccc1C(=O)O,-,0,0,0,0,0
CC(CC(=O)Nc1nccs1)c1ccccc1 (stereo not given),0,0,0,0,0,0
O=C(Nc1cccc2[nH]ncc12)c1ccc(F)cc1,0,0,0,0,96,0
CC(C)OC(=O)Cc1nc2sc(-c3ccccc3)cc2c(=O)[nH]1,49,0,0,0,-,0
Cc1ccc(C2CC(c3cccs3)=NN2C(=O)CCl)cc1 (stereo not given),62.0,0,0,0,0,0
N#CCC(=O)N/N=C\c1cc(Br)ccc1OC/C=C/c1ccccc1,0,?,0,0,92.6,0
COc1cc(/C=C/C(=O)OCC(=O)N2CCCc3ccccc32)ccc1O,0,0,67.8,0,0,0
CC(Sc1ccccc1)C(=O)N(CCC#N)Cc1cccnc1 (stereo not given),-,0,0,-,0,0
O=c1cc(-c2ccccc2Cl)oc2c(Br)ccc(O)c12,83.1,0,-,0,0,0
SMILES,esBAF inh,Wnt act,Vif imaging,PfHsp90 set2,MITF act,N-glyco inh
O=C(OCc1csc(-c2ccccc2)n1)c1ccc(O)cc1,-,0,0,0,98,0
CC(C)NC(=O)N(C)C[C@@H]1Oc2cc(C3=CCCCC3)ccc2S(=O)(=O)N([C@H](C)CO)C[C@@H]1C,0,-,-,-,-,-
Cc1ccc(-n2c(=O)cc(N3CC(C)CC(C)C3)[nH]c2=O)cc1 (stereo not given),0,-,0,-,0,0
COc1ccccc1C(O)(C(=O)NNc1ccccc1C)c1ccccc1OC,0,0,0,0,0,0
Cc1cc(C(=O)Nc2cccc([N+](=O)[O-])c2)c(C)o1,-,0,0,0,0,0
Cn1nnc(-c2ccc(OCc3ccccc3F)cc2)n1,0,37.7,0,0,0,0
COC(=O)c1ccc(CN2C(=O)NC(Cc3c[nH]c4ccccc34)C2=O)cc1 (stereo not given),46,0,0,0,0,0
COc1ccc(Nc2ncnc3c2cnn3-c2cccc(C)c2)cc1OC,0,0,-,0,-,0
COc1ccc(C(=O)C(=NN)c2ccccc2)cc1,45,0,-,-,-,0
O=C(Nc1ccc(F)cc1)Oc1ccccc1N1CCOCC1,-,0,0,0,-,0
COc1ccc(CSc2nnnn2-c2ccccc2)cc1,0,-,-,0,0,0
O=C(CCS(=O)(=O)c1cc(Br)cc2c1N(C(=O)C1CC1)CC2)NCc1ccco1,0,0,0,0,0,0
CC1CN(Cc2ccccc2)c2nc3c(c(=O)[nH]c(=O)n3C)n2C1 (stereo not given),-,34,0,0,0,0
O=C(N/N=C/C=C\c1ccco1)c1ccccn1,-,0,0,0,0,0
O=c1cc(CO)oc2ccccc12,0,0,0,0,0,0
C[C@@H]1CCCCO[C@@H](CN(C)C(=O)CCCN(C)C)[C@H](C)CN([C@H](C)CO)C(=O)c2cc(NC(=O)Nc3ccc4c(c3)OCO4)ccc2O1,0,-,-,-,-,-
CNC(=O)Nc1ccc(C2SCCS2)cc1,-,0,0,0,-,0
CN(CCC#N)C(=O)COC(=O)c1c2c(nc3ccccc13)/C(=C\c1ccco1)CC2,56,0,0,0,0,0
O=c1ccc2cc(S(=O)(=O)Nc3ccc(F)cc3)ccc2o1,0,-,0,0,0,0
CC(=O)Nc1c(O)nc(SCC(=O)Nc2ccc(C(C)=O)cc2)[nH]c1=O,75.5,0,0,0,0,0
O=C1c2ccccc2NC(c2ccc(-c3ccc(C(F)(F)F)cc3)o2)N1O (stereo not given),0,0,-,101.3,0,0
CN(CCCN1CCOCC1)C(=O)c1cc(COc2c(F)cccc2F)on1,0,0,0,0,0,0
COCCN1CN(S(=O)(=O)c2ccc(Cl)cc2)c2nc3ccccc3nc21,-,-,0,0,0,0
NS(=O)(=O)c1ccc(N=NN2CCCCC2)cc1,-,38.8,0,0,0,0
Cc1nc2nc(C)c(CCC(=O)NC3CCCCC3)c(C)n2n1,-,0,0,0,0,0
SMILES,esBAF inh,Wnt act,Vif imaging,PfHsp90 set2,MITF act,N-glyco inh
O=C1c2ccccc2C(=O)N1CSc1nnc(Nc2ccccc2)s1,-,0,0,0,0,0
COc1ccc(N=c2oc3ccc(OC)cc3cc2-c2nc3ccccc3[nH]2)cc1,60.3,-,0,0,0,0
Cc1ccc(C)c(Cn2nnc(C(=O)Nc3ccc4c(c3)OCCO4)c2N)c1,64,0,0,0,85,0
Cn1cc(CN2CCc3c([nH]c4ccccc34)C2C(C)(C)C)cn1 (stereo not given),-,0,86,0,0,0
O=C(C=Cc1ccc2c(c1)OCO2)C=Cc1ccc2c(c1)OCO2,-,0,0,-,-,0
CCOc1ccc(-c2nc(CSc3nnc(N)s3)cs2)cc1,49.1,-,0,0,0,0
O=C(Nc1cnn(Cc2ccc(F)cc2)c1)c1cnccn1,42,-,-,0,0,0
CCc1ccc2c(c1)C(=O)c1ccccc1C2=O,-,74,0,0,0,0
O=C(Oc1ccc2ccc(O)cc2c1)c1ccccc1Cl,63,0,0,0,-,0
